# Measured values taken from PubChem BioAssay (EPA / NIEHS).
# Results filed as inconclusive are left out. Some structures have more than one record in an assay (separate samples or runs), and their calls can disagree. Active and inactive are the calls of the source. Rule for the calls: active = hit-call score of the fitted dose curve at least 0.9, where 1 is the maximum; inconclusive = response in the unintended direction; inactive = score below 0.9.
# Assays:
# [1] = target: Luciferin 4-monooxygenase (Photinus pyralis) (UniProt P08659); test: CCTE_Simmons_QuantiLum_inhib_2: CCTE's Firefly Luciferase Inhibition Assay, Simmons Lab (AID 2283767);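 for AC50: potency for inhibitors that lower luciferase luminescence relative to DMSO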
# Outline: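 Luminescence loss relative to DMSO vehicle defines inhibition; detection reagent containing 150 uM D-luciferin and 147 uM dATP (final, pH 7.8) is injected immediately before each read. Enzyme is preincubated with an 8-point titration (5 nM–87.5 uM final) for 30 min at 37C.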
# [2] = ACEA_AR_agonist_AUC_viability: ACEA Biosciences xCELLigence Real-Time Cell Analysis on Androgen Receptor Agonism for Viability (AID 2283775);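 for AC50: viability read 80 hours after compound addition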
# Outline: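 Real-time impedance tracking of 22Rv1 growth, readings every 5 min for 5 h then hourly; area-under-curve viability endpoint at 80 hours, relative to DMSO. Compounds at eight concentrations, 1:4 steps, top 100 uM, n = 2.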
# [3] = ACEA_AR_antagonist_AUC_viability: ACEA Biosciences xCELLigence Real-Time Cell Analysis on Androgen Receptor Antagonism for Viability (AID 2283776);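 note: 22Rv1 human prostate cancer cells growing on impedance electrode plates; hits lower the growth signal relative to DMSO meaning cytotoxicity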
# Outline: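 Viability endpoint from label-free cell-index monitoring: 22Rv1 cultures treated with an eight-point 1:4 dilution series starting at 100 uM final, AUC at 80 h fitted against DMSO.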
# [4] = target: zebrafish Estrogen Receptor (ESR1), esr1 (gene 259252) (UniProt P57717); test: ATG_zfER1_XSP1: Attagene TRANS-FACTORIAL Multi-Species (XSP1) HepG2 Assay for zebrafish Estrogen Receptor (ESR1) (AID 2283772)
# Outline: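 Trans-activation readout: transfected zebrafish ER-Gal4 drives a UAS reporter in human HepG2 liver cells. After 24 h compound exposure (medium containing 3 nM 6-alpha-fluorotestosterone), induced reporter transcripts were quantified by RT-PCR with capillary electrophoresis, relative to DMSO.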
# [5] = test system: zebrafish Estrogen Receptor (ESR2B), gene 317733; test: ATG_zfER2b_XSP1: Attagene TRANS-FACTORIAL Multi-Species (XSP1) HepG2 Assay for zebrafish Estrogen Receptor (ESR2B) (AID 2283773)
# Outline: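 HepG2 cells transiently transfected with GAL4-UAS reporter units for chimeric zebrafish ER2b-Gal4, with 3 nM 6-alpha-fluorotestosterone present; reporter mRNA measured 24 h after dosing by RT-PCR and capillary electrophoresis, gain versus DMSO.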
# [6] = test system: frog Estrogen Receptor (ESR2), gene 100174814; test: ATG_frER2_XSP1: Attagene TRANS-FACTORIAL Multi-Species (XSP1) HepG2 Assay for frog Estrogen Receptor (ESR2) (AID 2283774)
# Outline: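 HepG2 cells transiently transfected with GAL4-UAS reporter units expressing chimeric frog ER-Gal4; 3 nM 6-alpha-fluorotestosterone present. After 24 h dosing, reporter mRNA quantified by RT-PCR and capillary electrophoresis; gain-of-signal fitted relative to DMSO.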
# [7] = test system: frog Estrogen Receptor (ESR1), gene 398734; test: ATG_frER1_XSP1: Attagene TRANS-FACTORIAL Multi-Species (XSP1) HepG2 Assay for frog Estrogen Receptor (ESR1) (AID 2283777)
# Outline: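 HepG2 cells transiently transfected with frog ER–GAL4 chimera and GAL4-UAS reporter, with 3 nM 6-alpha-fluorotestosterone present; 24 h dosing, reporter mRNA quantified by RT-PCR and capillary electrophoresis, gain of signal versus DMSO.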
# [8] = test system: zebrafish Estrogen Receptor (ESR2A), gene 317734; test: ATG_zfER2a_XSP1: Attagene TRANS-FACTORIAL Multi-Species (XSP1) HepG2 Assay for zebrafish Estrogen Receptor (ESR2A) (AID 2283778)
# Outline: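 HepG2 cells transiently transfected with GAL4-UAS reporter units driven by a zebrafish ESR2A–Gal4 chimera; 24 h compound exposure with 3 nM 6-alpha-fluorotestosterone present. Reporter mRNA measured by RT-PCR with fluorescent capillary electrophoresis, fitted positive versus DMSO.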
# Luciferin 4-monooxygenase (Photinus pyralis), sequence (P08659 whole entry, looked up): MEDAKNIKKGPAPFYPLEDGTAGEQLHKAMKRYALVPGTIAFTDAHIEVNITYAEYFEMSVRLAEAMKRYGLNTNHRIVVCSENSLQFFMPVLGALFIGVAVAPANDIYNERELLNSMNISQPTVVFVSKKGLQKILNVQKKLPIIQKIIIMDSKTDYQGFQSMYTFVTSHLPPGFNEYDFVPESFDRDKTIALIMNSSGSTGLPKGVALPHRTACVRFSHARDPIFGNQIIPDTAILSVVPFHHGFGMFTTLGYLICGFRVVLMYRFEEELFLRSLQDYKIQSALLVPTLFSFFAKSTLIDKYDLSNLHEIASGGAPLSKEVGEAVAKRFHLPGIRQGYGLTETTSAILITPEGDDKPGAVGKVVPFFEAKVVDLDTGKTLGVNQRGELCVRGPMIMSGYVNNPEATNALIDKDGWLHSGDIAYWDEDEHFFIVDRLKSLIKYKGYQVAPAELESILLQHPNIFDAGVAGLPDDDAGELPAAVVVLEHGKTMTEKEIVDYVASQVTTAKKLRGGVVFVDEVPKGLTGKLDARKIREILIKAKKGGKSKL
# zebrafish Estrogen Receptor (ESR1), esr1 (gene 259252), sequence (P57717 whole entry, looked up, the tested form may be a part): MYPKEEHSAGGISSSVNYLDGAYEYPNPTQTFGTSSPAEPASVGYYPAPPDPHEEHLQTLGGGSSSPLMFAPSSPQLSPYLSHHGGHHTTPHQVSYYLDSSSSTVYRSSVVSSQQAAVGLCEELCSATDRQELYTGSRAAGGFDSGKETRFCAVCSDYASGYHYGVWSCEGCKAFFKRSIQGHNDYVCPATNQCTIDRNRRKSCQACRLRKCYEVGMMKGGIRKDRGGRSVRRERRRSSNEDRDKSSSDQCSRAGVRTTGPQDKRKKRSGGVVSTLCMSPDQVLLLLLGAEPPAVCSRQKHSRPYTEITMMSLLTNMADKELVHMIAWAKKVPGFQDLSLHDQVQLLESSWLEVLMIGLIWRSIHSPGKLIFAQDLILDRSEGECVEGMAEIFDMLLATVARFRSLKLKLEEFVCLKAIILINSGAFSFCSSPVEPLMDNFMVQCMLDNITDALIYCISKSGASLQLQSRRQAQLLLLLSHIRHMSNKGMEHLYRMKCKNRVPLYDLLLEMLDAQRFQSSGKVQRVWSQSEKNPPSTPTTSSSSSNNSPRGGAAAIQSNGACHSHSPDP
structure (smiles),measurement,setting,value
COc1cc(C(=O)NC2CCN(C)CC2)ccc1Nc1ncc2c(n1)N(C1CCCC1)CC(F)(F)C(=O)N2C,outcome,[1],inactive
same,AC50,[2],3.01 nM (active)
same,AC50,[3],2.97 nM (active)
O=C(O)Cc1cc(I)c(Oc2ccc(O)c(I)c2)c(I)c1,outcome,[1],inactive
same,AC50,[2],22000 nM (active)
same,AC50,[3],20300 nM (active)
c1ccc2n[nH]nc2c1,outcome,[2],inactive
same,outcome,[3],inactive
NCc1cccc(C2CCN(C(=O)c3ccc(C#Cc4ccccc4F)o3)CC2)c1,outcome,[1],inactive
same,AC50,[2],21200 nM (active)
same,AC50,[3],22100 nM (active)
C[C@]12CC[C@@H]3c4ccc(O)cc4CC[C@H]3[C@@H]1CCC2=O,AC50,[4],14.5 nM (active)
same,AC50,[5],3.05 nM (active)
same,AC50,[6],6.32 nM (active)
same,outcome,[2],inactive
same,AC50,[3],71600 nM (active)
same,outcome,[3],inactive
same,AC50,[7],3.11 nM (active)
same,AC50,[8],3.83 nM (active)
CN1C(=O)CC[C@H]1c1cccnc1,outcome,[2],inactive
same,outcome,[3],inactive
CN(C)c1ccc(C(=C2C=CC(=[N+](C)C)C=C2)c2ccc(N(C)C)cc2)cc1,AC50,[1],3030 nM (active)
same,AC50,[2],281 nM (active)
same,AC50,[3],161 nM (active)
CC(C)(C)c1cc(/C=C2\SC(N)=NC2=O)cc(C(C)(C)C)c1O,outcome,[1],inactive
same,AC50,[2],13500 nM (active)
same,AC50,[3],15200 nM (active)
Oc1ccccc1,outcome,[1],inactive
same,outcome,[2],inactive
same,outcome,[3],inactive
CCOC(=O)O[C@H](C)OC(=O)c1ccc2c(c1)cc(C(=O)NC1CCN(C(C)C)CC1)n2Cc1cc(-c2ccc(Cl)s2)on1,outcome,[1],inactive
same,AC50,[2],10300 nM (active)
same,AC50,[3],4550 nM (active)
CCCCCCCCCC(=O)O,outcome,[2],inactive
same,outcome,[3],inactive
CC/C(=C(/CC)c1ccc(O)cc1)c1ccc(O)cc1,outcome,[1],inactive
same,AC50,[4],0.24 nM (active)
same,AC50,[5],0.0671 nM (active)
same,AC50,[6],0.078 nM (active)
same,AC50,[2],21300 nM (active)
same,AC50,[3],18000 nM (active)
same,AC50,[7],0.0517 nM (active)
same,AC50,[8],0.0485 nM (active)
